# Test results from PubChem BioAssay.
# The source made the active and inactive calls.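 Rule for the calls: active = inhibition above the hit cutoff set in the earlier primary screen (cut at about 27% in these data); inactive = the rest.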
# Molecular target: Protein phosphatase methylesterase 1 (Homo sapiens) (UniProt Q9Y570)
# Assay: PME-1 inhibitor activity retest, confirmation, biochemical, fluorescence polarization, FP-Rh probe, triplicate (AID 2171);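 note: 0% = enzyme with DMSO and 100% = wells lacking PME-1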
# Details: recombinant PME-1, FP-Rh probe fluorescence polarization; at 5.9 µM; active compounds read high
# Protein phosphatase methylesterase 1 (Homo sapiens), sequence (Q9Y570 whole entry, looked up): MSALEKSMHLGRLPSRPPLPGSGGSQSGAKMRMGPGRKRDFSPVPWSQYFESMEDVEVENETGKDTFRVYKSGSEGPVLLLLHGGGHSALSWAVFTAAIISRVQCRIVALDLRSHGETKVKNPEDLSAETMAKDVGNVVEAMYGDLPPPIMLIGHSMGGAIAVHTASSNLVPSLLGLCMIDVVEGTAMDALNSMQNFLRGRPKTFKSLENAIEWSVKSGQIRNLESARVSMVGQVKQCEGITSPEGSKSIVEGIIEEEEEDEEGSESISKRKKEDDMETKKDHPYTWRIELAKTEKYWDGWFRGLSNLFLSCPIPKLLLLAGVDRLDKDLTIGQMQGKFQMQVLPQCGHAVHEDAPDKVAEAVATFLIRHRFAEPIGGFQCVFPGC
row,SMILES,inhibition
1,Oc1ccc(N=Cc2ccc(OCc3ccccc3)cc2)cc1,6.36% (inactive)
2,N#C/C(=C/c1ccc(N2CCCC2)c([N+](=O)[O-])c1)c1nc2ccccc2[nH]1,30.9% (active)
3,Cc1ncc(CO)c(/C=N/NC(=S)Nc2ccc(Cl)c(Cl)c2)c1O,6.06% (inactive)
4,COc1ccc(C(=O)c2sc3nc(-c4ccccc4)ccc3c2N)cc1,11.8% (inactive)
5,COc1ccc2c(Cl)c(C(=O)N/N=C/c3c(C)[nH]c4ccccc34)sc2c1,18.5% (inactive)
6,Cc1ccc2nc(/C(C#N)=C/c3ccc(O)c(O)c3)[nH]c2c1,17.9% (inactive)
7,COc1cc(OC)cc(C(=O)Oc2ccc(/C=N/Nc3nc4ccccc4s3)cc2OC)c1,24.3% (inactive)
8,CCCCCCCCCCCCCCCC[n+]1ccc(/C=N/O)cc1,60.4% (active)
9,Nc1cc2nsnc2cc1Br,34.7% (active)
10,O=Nc1c(O)c2ccccc2c2ccccc12,65.8% (active)
11,COc1ccc(C2Nc3cccc4cccc(c34)N2)cc1Br,15.1% (inactive)
12,COc1ccc(/C=C/c2c(-c3ccc(OC)cc3)oc3cccnc23)cc1,24.5% (inactive)
13,Cc1cc(-c2ccccc2)nc(N/N=C/c2ccc(O)cc2O)n1,70.4% (active)
14,O=C(CNc1cccc2ccccc12)N/N=C/C(Br)=C/c1ccccc1,-1.47% (inactive)
15,Cc1cc(C)c2c(N)c(-c3nc4ccccc4[nH]3)sc2n1,3.16% (inactive)
16,CCCC(=O)NC(c1ccccc1Cl)c1c(O)ccc2ccccc12 (centres undefined),58.5% (active)
17,Cc1[nH]n(-c2ccccc2)c(=O)c1N=Nc1c(O)cc(S(=O)(=O)N(C)C)c2ccccc12,74.3% (active)
18,O=C(COc1ccccc1C(=O)N/N=C\c1ccc(O)c(O)c1)N/N=C/c1ccc(O)c(O)c1,-40.9% (inactive)
19,Cc1cc(N/N=C/c2ccc(O)c(C)c2O)nc(-c2ccccc2O)n1,27.9% (active)
20,Cc1cccc(NC(=O)CN2C(=O)S/C(=C\c3ccc(O)c([N+](=O)[O-])c3)C2=O)c1,24.7% (inactive)

row,SMILES,inhibition
1,CCc1ccc(S(=O)(=O)/N=C2/C=C(Sc3ncn[nH]3)C(=O)c3ccccc32)cc1,52.9% (active)
2,COc1ccc(-c2cc(-c3c(O)c(OC)c4occc4c3OC)[nH]n2)cc1OC,12.9% (inactive)
3,Cc1ccc(Nc2cc(C)c3c(O)cccc3n2)cc1C,26.7% (active)
4,O=c1[nH]c(C2CCN(S(=O)(=O)c3ccc(F)cc3)CC2)nc2c1nnn2Cc1ccc2c(c1)OCCO2,41% (active)
5,O=C1c2c(O)cccc2Cc2cccc(O)c21,23.4% (inactive)
6,Nc1c(C(=O)Nc2ccccc2)sc2nc(-c3ccco3)ccc12,59.5% (active)
7,Brc1ccc(N=NNc2ccccc2)cc1,31.4% (active)
8,CCOC(=O)CCc1c(C)nc(SCCCn2c(=O)[nH]c3ccccc32)c(C#N)c1C,22.6% (inactive)
9,O=C1c2ccccc2-c2onc3ccc(NCc4ccco4)c1c23,84.5% (active)
10,CCn1cc(C(=O)NCCCN2CCC(C)CC2)c(=O)c2cc(S(=O)(=O)N(C)C3CCCCC3)ccc21,31.6% (active)
11,Cc1ccc(C(=O)COC(=O)c2cccc(NC(=O)c3ccc([N+](=O)[O-])cc3[N+](=O)[O-])c2)cc1,-3.98% (inactive)
12,Nc1cc(Cl)nc(N/N=C/c2c(O)ccc3ccccc23)n1,21.6% (inactive)
13,CC1(C)CC(=O)C2=C(C1)N1C(=C(C#N)C2c2ccc(Cl)cc2)N=C(N)c2ccccc21 (centres undefined),44% (active)
14,COc1cc(/C=N/NC(=O)C(Cc2c[nH]c3ccccc23)NC(=O)OCc2ccccc2)cc([N+](=O)[O-])c1O (centres undefined),15.4% (inactive)
15,COc1cc(/C=N\Nc2nc3ccccc3o2)cc(OC)c1OC,31.4% (active)
16,Cc1ccc(O)c(N=CC2=C(O)c3ccccc3C2=O)c1,27.3% (active)
17,O=c1[nH]c(C2CCCN(S(=O)(=O)c3ccccc3)C2)nc2c1nnn2Cc1ccccc1 (centres undefined),22.6% (inactive)
18,Cn1c(O)c(/C=N/NC(=O)c2cc3ccccc3cc2O)c2ccccc21,58.7% (active)
19,Cc1oc(-c2ccc3ccccc3c2)nc1CN(C)C(C)c1ccncn1 (centres undefined),4.93% (inactive)
